# Several values for one entry are separate records, joined by “and”; a condition that tells them apart may be missing. Identical values can stand only once. Some structures have more than one record in an assay (separate samples or runs), and their calls can disagree. Activity calls are given as the source filed them. Rule for the calls: active = hit-call score of the fitted dose curve at least 0.9, where 1 is the maximum; inactive = score below 0.9.
# Read-out: Collagen I, COL1A1 (gene 1277)
# Experiment: BSK_hDFCGF_CollagenI: BioMAP Diversity Plus: hDFCGF Assay for Collagen I Biomarker Activity (AID 2284250)
# Settings: primary human foreskin fibroblasts
# Method: BSK_hDFCGF is a cell-based, multiplexed-readout assay that uses foreskin fibroblast, a human skin primary cell, with measurements taken at 24 hours after chemical dosing in a 96-well plate.BSK_hDFCGF_CollagenI is an assay component measured in the BSK_hDFCGF assay. It measures Collagen I antibody related to regulation of gene protein expression using ELISA technology.Data from the assay component BSK_hDFCGF_CollagenI was analyzed at the endpoint, BSK_hDFCGF_CollagenI, in the positive analysis fitting direction relative to DMSO as the negative control and baseline of activity. Using a type of binding reporter, gain or loss-of-signal activity can be used to understand protein changes. To generalize the intended target to other relatable targets, this assay endpoint is annotated to the 'cell adhesion molecules' intended target family, where the subfamily is 'collagen'.
# The levels of cell surface (or secreted, indicated by the prefix "s") biomarker endpoints were measured by ELISA. Overt cytotoxicity to cells in confluent adherent cultures (all systems other than the BT system) was assessed by measuring total protein levels using sulforhodamine B (SRB) staining in parallel cultures at the time of biomarker measurements, indicated as SRB endpoints. For proliferation assays for adherent cell types, individual cell types are cultured at sub-confluence and relative cell numbers quantified by SRB staining at time points optimized for each system (48 h: 3C and CASM3C systems; 72 h: BT and HDF3CGF systems; 96 h: SAg system). SRB was performed by staining cells with 0.1% SRB after fixation with 10% TCA and reading wells at 560 nm.Viability and proliferation of PBMC (T cells) was quantified by Alamar Blue reduction for the SAg and BT systems. For PBMC viability (referred to as PBMC Cytotoxicity within the assay endpoint names), cells were plated (75,000/well in a 96-well plate) and then chemical samples added for 1 h before addition of activators, SEB and TSST-1 (20 ng/mL final concentration each). Cells were incubated for 90 h. Then, Alamar Blue (20 uL/well) (Invitrogen, Cat DAL1100) was added for 6 h, and the plates were read with a fluorescence microplate reader at 546/580 nm (excitation/emission). For PBMC proliferation, cells were plated and activated as above but incubated for only 16 h prior to addition of Alamar Blue. Plates were read after 6 h.
Structure (SMILES),outcome,AC50
O=C(O)CCC(F)(F)C(F)(F)C(F)(F)C(F)(F)C(F)(F)C(F)(F)F,inactive,
CCCCCCCCCCCC,,9.41 µM (active) and 9.63 µM (active)
Oc1c(Cl)cc(Cl)cc1Sc1cc(Cl)cc(Cl)c1O,,1.32 µM (active) and 960 nM (active)
O=S(=O)(O)C(F)(F)C(F)(F)C(F)(F)C(F)(F)C(F)(F)C(F)(F)C(F)(F)C(F)(F)C(F)(F)C(F)(F)F,inactive,
O=C1NS(=O)(=O)c2ccccc21,inactive,
CN(Cc1cnc2nc(N)nc(N)c2n1)c1ccc(C(=O)N[C@@H](CCC(=O)O)C(=O)O)cc1,inactive,
O=P(O)(O)CCC(F)(F)C(F)(F)C(F)(F)C(F)(F)C(F)(F)C(F)(F)F,inactive,
OCC(F)(F)C(F)(F)C(F)(F)C(F)(F)C(F)(F)C(F)(F)C(F)(F)C(F)(F)C(F)(F)C(F)(F)C(F)(F)F,,42.7 nM (active) and 48.2 nM (active)
C=CC(=O)OCCC(F)(F)C(F)(F)C(F)(F)C(F)(F)C(F)(F)C(F)(F)C(F)(F)C(F)(F)F,inactive,
CN(CCO)S(=O)(=O)C(F)(F)C(F)(F)C(F)(F)C(F)(F)C(F)(F)C(F)(F)C(F)(F)C(F)(F)F,,1.65 µM (active) and 879 nM (active)
O=C(CC(=O)C(F)(F)C(F)(F)C(F)(F)F)c1cccs1,inactive,8.04 µM (active)
Oc1ccc(Cc2ccccc2O)cc1,inactive,
O=C(O)CCC(F)(F)C(F)(F)C(F)(F)C(F)(F)C(F)(F)F,inactive,
O=C(O)C(F)(F)OC(F)(F)C(F)(F)OC(F)(F)C(F)(F)OC(F)(F)C(F)(F)C(F)(F)C(F)(F)F,,30 µM (active)
O=P(O)(O)CCC(F)(F)C(F)(F)C(F)(F)C(F)(F)C(F)(F)C(F)(F)C(F)(F)C(F)(F)F,inactive,

# Reference: PubChem BioAssay (EPA / NIEHS)
